# Where “and” joins values, the source holds several entries; their conditions need not be identical. Equal values may be shown once. Out of some 5,500 compounds screened, about 2,000 (36%) were called active. Roughly 18% stayed inconclusive and do not appear here. Rule as the data show it: active = normalized growth mostly below about 0.91 (no sharp cut-off); inconclusive = no clear call, values can overlap the other calls; inactive = mostly above about 0.92. Some of the results follow.
# Assay: chemical genetic growth profiling, strain panel (AID 1159580);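 also: tested at 20 µM; growth read once vehicle control cultures reached saturation at 30 °C; 1 = growth at the plate median or of vehicle wells; lower values mean less growth of the strain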
# Details: growth OD
smiles,measurement,setting,value
COc1cc(-c2coc3cc(OCc4ccccc4)c(OC)c(O)c3c2=O)cc(O)c1OC,normalized growth,"S. cerevisiae deletion strains, locus YAL013W, strain DEP1, stronger effect = lower value",0.788 (active)
same,normalized growth,"S. cerevisiae deletion strains, locus YBR021W, strain FUR4, stronger effect = lower value",0.908 (inactive)
same,normalized growth,"S. cerevisiae deletion strains, locus YBR229C, strain ROT2, stronger effect = lower value",0.985 (inactive)
same,normalized growth,"S. cerevisiae deletion strains, locus YCL029C, strain bik1, stronger effect = lower value",0.962 (inactive)
same,normalized growth,"S. cerevisiae deletion strains, locus YDL035C, strain GPR1, stronger effect = lower value",0.757 (active)
same,normalized growth,"S. cerevisiae deletion strains, locus YDL074C, strain BRE1, stronger effect = lower value",0.764 (active)
same,normalized growth,"S. cerevisiae deletion strains, locus YDL101C, strain DUN1, stronger effect = lower value",0.918 (inactive)
same,normalized growth,"S. cerevisiae deletion strains, locus YDL185W, strain tfp1, stronger effect = lower value",0.968 (inactive)
same,normalized growth,"S. cerevisiae deletion strains, locus YDL192W, strain arf1, stronger effect = lower value",0.864 (active)
same,normalized growth,"S. cerevisiae deletion strains, locus YDR101C, strain arx1, stronger effect = lower value",0.958 (inactive)
same,normalized growth,"S. cerevisiae deletion strains, locus YDR150W, strain NUM1, stronger effect = lower value",0.911 (inactive)
same,normalized growth,"S. cerevisiae deletion strains, locus YDR162C, strain NBP2, stronger effect = lower value",0.714 (active)
same,normalized growth,"S. cerevisiae deletion strains, locus YDR318W, strain mcm21, stronger effect = lower value",0.877 (active)
same,normalized growth,"S. cerevisiae deletion strains, locus YDR388W, stronger effect = lower value",0.954 (inactive)
same,normalized growth,"S. cerevisiae deletion strains, locus YDR502C, strain sam2, stronger effect = lower value",0.901 (active)
same,normalized growth,"S. cerevisiae deletion strains, locus YEL061C, strain CIN8, stronger effect = lower value",0.821 (active)
same,normalized growth,"S. cerevisiae deletion strains, locus YER110C, stronger effect = lower value",1 (inactive)
same,normalized growth,"S. cerevisiae deletion strains, locus YER155C, strain BEM2, stronger effect = lower value",0.946 (inactive)
same,normalized growth,"S. cerevisiae deletion strains, locus YER167W, strain BCK2, stronger effect = lower value",0.879 (active)
same,normalized growth,"S. cerevisiae deletion strains, locus YGL078C, strain dbp3, stronger effect = lower value",0.937 (inactive)
same,normalized growth,"S. cerevisiae deletion strains, locus YGL086W, strain mad1, stronger effect = lower value",0.841 (active)
same,normalized growth,"S. cerevisiae deletion strains, locus YGL248W, strain PDE1, stronger effect = lower value",0.787 (active)
same,normalized growth,"S. cerevisiae deletion strains, locus YGR135W, strain pre9, stronger effect = lower value",0.836 (active)
same,normalized growth,"S. cerevisiae deletion strains, locus YGR252W, strain gcn5, stronger effect = lower value",0.81 (inactive)
same,normalized growth,"S. cerevisiae deletion strains, locus YHR030C, strain SLT2, stronger effect = lower value",0.808 (active) and 1.01 (inactive)
same,normalized growth,"S. cerevisiae deletion strains, locus YHR079C, strain IRE1 (second series), stronger effect = lower value",0.967 (inactive)
same,normalized growth,"S. cerevisiae deletion strains, locus YHR079C, strain IRE1, stronger effect = lower value",1.01 (inactive)
same,normalized growth,"S. cerevisiae deletion strains, locus YHR094C, strain hxt1, stronger effect = lower value",1 (inactive)
same,normalized growth,"S. cerevisiae deletion strains, locus YHR129C, strain ARP1, stronger effect = lower value",0.783 (active)
same,normalized growth,"S. cerevisiae deletion strains, locus YHR200W, strain rpn10, stronger effect = lower value",0.883 (active)
same,normalized growth,"S. cerevisiae deletion strains, locus YIL066C, strain RNR3, stronger effect = lower value",0.733 (active)
same,normalized growth,"S. cerevisiae deletion strains, locus YIL073C, strain SPO22, stronger effect = lower value",0.685 (inactive)
same,normalized growth,"S. cerevisiae deletion strains, locus YIL125W, strain kgd1, stronger effect = lower value",1 (inactive)
same,normalized growth,"S. cerevisiae deletion strains, locus YIR030C, strain dcg1, stronger effect = lower value",0.979 (inactive)
same,normalized growth,"S. cerevisiae deletion strains, locus YJL095W, strain BCK1, stronger effect = lower value",0.778 (active) and 1.02 (inactive)
same,normalized growth,"S. cerevisiae deletion strains, locus YJL134W, strain LCB3, stronger effect = lower value",0.981 (inactive)
same,normalized growth,"S. cerevisiae deletion strains, locus YJL168C, strain set2, stronger effect = lower value",0.993 (inactive)
same,normalized growth,"S. cerevisiae deletion strains, locus YJL187C, strain SWE1 (second series), stronger effect = lower value",0.837 (active)
same,normalized growth,"S. cerevisiae deletion strains, locus YJR043C, strain POL32, stronger effect = lower value",0.747 (active)
same,normalized growth,"S. cerevisiae deletion strains, locus YJR066W, strain TOR1, stronger effect = lower value",0.95 (inactive)
same,normalized growth,"S. cerevisiae deletion strains, locus YKL009W, strain mrt4, stronger effect = lower value",0.922 (inactive)
same,normalized growth,"S. cerevisiae deletion strains, locus YKL068W, stronger effect = lower value",1.02 (inactive)
same,normalized growth,"S. cerevisiae deletion strains, locus YKL085W, strain MDH1 (second series), stronger effect = lower value",0.996 (inactive)
same,normalized growth,"S. cerevisiae deletion strains, locus YKL085W, strain MDH1, stronger effect = lower value",0.996 (inactive)
same,normalized growth,"S. cerevisiae deletion strains, locus YKR001C, strain vps1, stronger effect = lower value",0.88 (active)
same,normalized growth,"S. cerevisiae deletion strains, locus YLR039C, strain RIC1, stronger effect = lower value",0.86 (inactive)
same,normalized growth,"S. cerevisiae deletion strains, locus YLR058C, strain SHM2, stronger effect = lower value",0.863 (active)
same,normalized growth,"S. cerevisiae deletion strains, locus YLR102C, strain apc9, stronger effect = lower value",0.998 (inactive)
same,normalized growth,"S. cerevisiae deletion strains, locus YLR113W, strain HOG1, stronger effect = lower value",1.02 (inactive)
same,normalized growth,"S. cerevisiae deletion strains, locus YLR262C, strain YPT6, stronger effect = lower value",0.857 (inactive)
same,normalized growth,"S. cerevisiae deletion strains, locus YLR268W, strain sec22, stronger effect = lower value",0.903 (inactive)
same,normalized growth,"S. cerevisiae deletion strains, locus YLR330W, strain CHS5, stronger effect = lower value",0.827 (active)
same,normalized growth,"S. cerevisiae deletion strains, locus YLR342W, strain FKS1 (second series), stronger effect = lower value",0.785 (active)
same,normalized growth,"S. cerevisiae deletion strains, locus YLR371W, strain rom2, stronger effect = lower value",0.86 (active)
same,normalized growth,"S. cerevisiae deletion strains, locus YLR418C, strain cdc73, stronger effect = lower value",0.705 (active)
same,normalized growth,"S. cerevisiae deletion strains, locus YML016C, strain PPZ1, stronger effect = lower value",0.846 (active)
same,normalized growth,"S. cerevisiae deletion strains, locus YML032C, strain rad52, stronger effect = lower value",0.956 (inactive)
same,normalized growth,"S. cerevisiae deletion strains, locus YML124C, strain tub3, stronger effect = lower value",0.964 (inactive)
same,normalized growth,"S. cerevisiae deletion strains, locus YMR078C, strain ctf18, stronger effect = lower value",1.01 (inactive)
same,normalized growth,"S. cerevisiae deletion strains, locus YMR223W, strain ubp8, stronger effect = lower value",0.877 (active)
same,normalized growth,"S. cerevisiae deletion strains, locus YMR263W, strain SAP30, stronger effect = lower value",0.893 (inactive)
same,normalized growth,"S. cerevisiae deletion strains, locus YMR307W, strain GAS1, stronger effect = lower value",0.736 (inactive)
same,normalized growth,"S. cerevisiae deletion strains, locus YNL067W, strain RPL9B, stronger effect = lower value",0.829 (active)
same,normalized growth,"S. cerevisiae deletion strains, locus YNL153C, strain GIM3, stronger effect = lower value",0.843 (active)
same,normalized growth,"S. cerevisiae deletion strains, locus YNL183C, strain NPR1, stronger effect = lower value",0.972 (inactive)
same,normalized growth,"S. cerevisiae deletion strains, locus YNL233W, strain BNI4, stronger effect = lower value",0.796 (active)
same,normalized growth,"S. cerevisiae deletion strains, locus YNL250W, strain rad50, stronger effect = lower value",0.945 (inactive)
same,normalized growth,"S. cerevisiae deletion strains, locus YNL271C, strain bni1, stronger effect = lower value",0.979 (inactive)
same,normalized growth,"S. cerevisiae deletion strains, locus YNL298W, strain CLA4, stronger effect = lower value",0.989 (inactive)
same,normalized growth,"S. cerevisiae deletion strains, locus YNL307C, strain MCK1, stronger effect = lower value",0.844 (active)
same,normalized growth,"S. cerevisiae deletion strains, locus YNL322C, strain KRE1, stronger effect = lower value",0.823 (active)
same,normalized growth,"S. cerevisiae deletion strains, locus YNR052C, strain pop2, stronger effect = lower value",0.951 (inactive)
same,normalized growth,"S. cerevisiae deletion strains, locus YOL006C, strain TOP1, stronger effect = lower value",0.449 (active)
same,normalized growth,"S. cerevisiae deletion strains, locus YOL012C, strain htz1",0.39 (inactive)
same,normalized growth,"S. cerevisiae deletion strains, locus YOL147C, strain pex11, stronger effect = lower value",0.955 (inactive)
same,normalized growth,"S. cerevisiae deletion strains, locus YOR061W, strain CKA2, stronger effect = lower value",0.848 (active)
same,normalized growth,"S. cerevisiae deletion strains, locus YOR069W, strain VPS5, stronger effect = lower value",0.834 (active)
same,normalized growth,"S. cerevisiae deletion strains, locus YOR136W, strain idh2, stronger effect = lower value",0.97 (inactive)
same,normalized growth,"S. cerevisiae deletion strains, locus YOR144C, strain elg1, stronger effect = lower value",0.988 (inactive)
same,normalized growth,"S. cerevisiae deletion strains, locus YOR184W, strain ser1, stronger effect = lower value",0.896 (inactive)
same,normalized growth,"S. cerevisiae deletion strains, locus YOR231W, strain MKK1, stronger effect = lower value",1.02 (inactive)
same,normalized growth,"S. cerevisiae deletion strains, locus YOR316C, strain cot1, stronger effect = lower value",0.996 (inactive)
same,normalized growth,"S. cerevisiae deletion strains, locus YPL241C, strain CIN2, stronger effect = lower value",0.974 (inactive)
same,normalized growth,"S. cerevisiae deletion strains, locus YPL256C, strain CLN2, stronger effect = lower value",1 (inactive)
same,normalized growth,"S. cerevisiae deletion strains, locus YPR119W, strain clb2, stronger effect = lower value",1 (inactive)
same,normalized growth,"S. cerevisiae deletion strains, locus YPR141C, strain kar3, stronger effect = lower value",1.01 (inactive)
same,normalized growth,"S. cerevisiae deletion strains, locus YPR163C, strain tif3, stronger effect = lower value",0.837 (active)
same,normalized growth,"S. cerevisiae deletion strains, locus YPR167C, strain met16, stronger effect = lower value",0.871 (active)
same,normalized growth,"S. cerevisiae deletion strains, strain wtn01, stronger effect = lower value",0.849 (active)
same,normalized growth,"S. cerevisiae strains, strain wild type, stronger effect = lower value",0.663 (active)
